# PubChem BioAssay (NCATS)
# “And” between values parts separate entries of the source, which are not always exact repeats. Identical values can stand only once. Inconclusive results are not listed. A call without a number means that no potency is given here. The source holds several records for some structures; these can differ, active in one and inactive in another. The source made the active and inactive calls. Calls come from the whole dose curve; as a rule, active = well fitted curve in the direction sought with a large enough effect; inconclusive = small, poorly fitted or top-dose-only effect, or another doubt; inactive = no such curve, though single readings can be large; an effect the other way counts as inactive or inconclusive.
# Experiments:
# CRL-7250 = normal cell line; test: Cytotoxic Profiling of Annotated Libraries Using Quantitative High-Throughput Screening (AID 1296008); settings: Five cell lines viability, CellTiter-Glo ATP luminescence, 48-72 h; max response: stronger effect = lower value; note: nearly all actives have a fitted effect of over 60% in size
# Summary of the method: (§1)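 Compounds were pin-transferred onto cells and incubated 48 or 72 hr at 37 degree Celsius, 95% humidity. CellTiter-Glo was added, plates sat 10 min at room temperature, then ATP-coupled luminescence was imaged as the viability read-out.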
# HEK293 = test: as above; settings: Five cell lines viability, CellTiter-Glo ATP luminescence, 48-72 h; max response: stronger effect = lower value
# Summary of the method: as §1
# HaCat [1] = test: as above; settings: Five cell lines viability, CellTiter-Glo ATP luminescence, 48-72 h; max response: stronger effect = lower value
# Summary of the method: as §1
# KB-3-1 = test: as above; settings: Five cell lines viability, CellTiter-Glo ATP luminescence, 48-72 h; max response: stronger effect = lower value
# Summary of the method: as §1
# NIH3T3 [2] = test: as above; settings: Five cell lines viability, CellTiter-Glo ATP luminescence, 48-72 h; max response: stronger effect = lower value
# Summary of the method: as §1
# MCC-13 = test: qHTS assay to identify novel small-molecules to repurpose for Merkel cell carcinoma treatment (AID 1296009); settings: MCC and control cell lines, CellTiter-Glo viability, 72 h; series mostly up to 46 µM; note: nearly all actives have a fitted effect of over 60% in size
# Summary of the method: (§2)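 qHTS format: cells treated with library compounds in DMSO across 8 (NPC) or 11 (MIPE) concentrations. Readout after 72 hr at 37 degree celsius was CellTiter-Glo luminescence.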
# MCC-26 = test: as above; settings: MCC and control cell lines, CellTiter-Glo viability, 72 h; series mostly up to 46 µM
# Summary of the method: as §2
# MKL-1 = test: as above; settings: MCC and control cell lines, CellTiter-Glo viability, 72 h; series mostly up to 46 µM
# Summary of the method: as §2
# MKL-2 = test: as above; settings: MCC and control cell lines, CellTiter-Glo viability, 72 h; series mostly up to 46 µM
# Summary of the method: as §2
# NIH3T3 [3] = test: as above; settings: MCC and control cell lines, CellTiter-Glo viability, 72 h; at 44.8 µM (top of the series) unless noted
# Summary of the method: as §2
# UISO = test: as above; settings: MCC and control cell lines, CellTiter-Glo viability, 72 h; series mostly up to 46 µM
# Summary of the method: as §2
# WaGa = test: as above; settings: MCC and control cell lines, CellTiter-Glo viability, 72 h; series mostly up to 46 µM
# Summary of the method: as §2
# SC27B = test: qHTS profiling for inhibitors of Plasmodium falciparum proliferation (AID 504749); note: nearly all actives have a fitted effect of over 60% in size; settings: P. falciparum in erythrocytes, SYBR Green DNA, 72 h; series mostly up to 28.7 µM
# Summary of the method: (§3)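 Parasite proliferation within erythrocytes, 72 h exposure. Endpoint: SYBR Green I fluorescence after overnight lysis at room temperature. Controls: 0.29 uM artemisinin, DMSO.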
# TAB109 = test: as above; settings: P. falciparum in erythrocytes, SYBR Green DNA, 72 h; series mostly up to 28.7 µM
# Summary of the method: as §3
# TAB113 = test: as above; settings: P. falciparum in erythrocytes, SYBR Green DNA, 72 h; series mostly up to 28.7 µM
# Summary of the method: as §3
# TAB165 = test: as above; settings: P. falciparum in erythrocytes, SYBR Green DNA, 72 h; series mostly up to 28.7 µM
# Summary of the method: as §3
# HACAT [4] = test: qHTS assay to identify novel small-molecules to repurpose for Merkel cell carcinoma treatment (AID 1296009); settings: MCC and control cell lines, CellTiter-Glo viability, 72 h; at 44.8 µM (top of the series) unless noted; note: nearly all actives have a fitted effect of over 60% in size
# Summary of the method: as §2
# W2 = test: qHTS profiling for inhibitors of Plasmodium falciparum proliferation (AID 504749); note: nearly all actives have a fitted effect of over 60% in size; settings: P. falciparum in erythrocytes, SYBR Green DNA, 72 h; series mostly up to 28.7 µM
# Summary of the method: as §3
# C33A = test: Primary qHTS to identify gynecologic anti-cancer compounds using libraries of approved drugs and bioactive compounds (AID 1345084); settings: Gynecologic cancer cell panel viability, ATPlite luminescence, 48 h; series mostly up to 57.5 µM; note: nearly all actives have a fitted effect of over 55% in size
# Summary of the method: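 Cells, 1,000 per well, plated 16 h, then exposed 48 h at 37 C to compounds. Viability by ATPlite luminescence after 15 min at room temperature.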
# Potency is the fitted concentration of half-maximal effect.
compound,measurement,setting,value
CC(C)c1ccc2c(c1)c(SC(C)(C)C)c(CC(C)(C)C(=O)O)n2Cc1ccc(Cl)cc1,max response,CRL-7250,-29.4% (inactive)
same,max response,HEK293,-2.03% (inactive)
same,max response,HaCat [1],-20.8% (inactive)
same,max response,KB-3-1,-8.99% (inactive)
same,outcome,NIH3T3 [2],inactive
same,Potency,MCC-13,inactive
same,Potency,MCC-26,inactive
same,Potency,MKL-1,inactive
same,Potency,MKL-2,inactive
same,outcome,NIH3T3 [3],inactive
same,Potency,UISO,inactive
same,Potency,WaGa,inactive
O=c1oc2cc(O)ccc2s1,Potency,SC27B,inactive
same,Potency,TAB109,inactive
same,Potency,TAB113,inactive
same,Potency,TAB165,inactive
same,max response,CRL-7250,4.4% (inactive)
same,max response,HEK293,-4.04% (inactive)
same,outcome,HaCat [1],inactive
same,max response,KB-3-1,-11.2% (inactive) and -4.56% (inactive)
same,max response,NIH3T3 [2],-4.48% (inactive)
same,outcome,HACAT [4],inactive
same,Potency,MCC-13,inactive
same,Potency,MCC-26,inactive
same,Potency,MKL-1,inactive
same,Potency,MKL-2,inactive
same,Potency,UISO,inactive
same,Potency,WaGa,inactive
CN1C(C(=O)Nc2ccccn2)=C(O)c2sccc2S1(=O)=O,Potency,SC27B,inactive
same,Potency,TAB109,inactive
same,Potency,TAB113,inactive
same,Potency,TAB165,inactive
same,Potency,W2,inactive
same,Potency,C33A,inactive
CCCCCCCCOc1ccccc1C(=O)Nc1ccc(C(=O)OCC[N+](C)(CC)CC)cc1,Potency,TAB109,7.94 µM (active)
same,Potency,TAB113,10 µM (active)
same,Potency,TAB165,6.31 µM (active)
same,Potency,W2,6.75 µM (active)
same,max response,CRL-7250,-18.9% (inactive) and -13.2% (inactive)
same,max response,HaCat [1],-9.66% (inactive)
same,max response,NIH3T3 [2],-11.9% (inactive) and 2.27% (inactive)
same,Potency,MCC-13,inactive
same,Potency,MCC-26,inactive
same,Potency,MKL-2,16.6 µM (active) and 5.96 µM (active)
same,Potency,UISO,15 µM (active)
same,Potency,WaGa,29.9 µM (active)
same,Potency,C33A,inactive
COc1cc(Nc2c(C#N)cnc3cc(OCCCN4CCN(C)CC4)c(OC)cc23)c(Cl)cc1Cl,Potency,CRL-7250,3.72 µM (active) and 6.51 µM (active)
same,Potency,HEK293,2.37 µM (active) and 4.18 µM (active) and 11.6 µM (active)
same,Potency,HaCat [1],841 nM (active) and 1.66 µM (active) and 2.31 µM (active)
same,Potency,NIH3T3 [2],9.44 µM (active) and 1.18 µM (active) and 8.2 µM (active)
same,Potency,MKL-1,8.41 µM (active) and inactive
same,Potency,MKL-2,inactive
same,Potency,WaGa,29.9 µM (active) and inactive
same,Potency,C33A,14.1 µM (active)
CC(C)[N+]1(C)[C@@H]2CC[C@H]1CC(OC(=O)C(CO)c1ccccc1)C2 (stereo partly specified),max response,CRL-7250,2.83% (inactive)
same,max response,HEK293,-4.08% (inactive)
same,outcome,HaCat [1],inactive
same,outcome,NIH3T3 [2],inactive
same,outcome,HACAT [4],inactive
same,Potency,MCC-13,inactive
same,Potency,MCC-26,inactive
same,Potency,MKL-1,inactive
same,outcome,NIH3T3 [3],inactive
same,Potency,UISO,inactive
same,Potency,WaGa,18.7 µM (active)
C[C@H](Cc1ccc(O)c(O)c1)[C@@H](C)Cc1ccc(O)c(O)c1,outcome,HaCat [1],inactive
same,max response,KB-3-1,-9.31% (inactive) and -6.61% (inactive)
same,max response,NIH3T3 [2],-21.7% (inactive)
same,outcome,HACAT [4],inactive
same,Potency,MCC-13,inactive
same,Potency,MKL-1,11.8 µM (active)
same,Potency,MKL-2,18.7 µM (active)
same,Potency,WaGa,18.7 µM (active)
CC(=O)O[C@H]1C(=O)[C@@]2(C)C([C@H](OC(=O)c3ccccc3)[C@]3(O)C[C@H](OC(=O)[C@H](O)[C@@H](NC(=O)c4ccccc4)c4ccccc4)C(C)=C1C3(C)C)[C@]1(OC(C)=O)CO[C@@H]1C[C@@H]2O (stereo partly specified),Potency,HEK293,5.7 nM (active)
same,max response,HEK293,-90.8% (inactive)
same,Potency,KB-3-1,1 nM (active) and 7.2 nM (active)
same,Potency,NIH3T3 [2],5.9 nM (active) and 36 nM (active)
same,Potency,MCC-26,0.0037 µM (active)
same,Potency,MKL-1,inactive
same,Potency,MKL-2,inactive
NS(=O)(=O)c1cc(C(=O)O)c(NCc2ccco2)cc1Cl,max response,CRL-7250,-5.7% (inactive) and -6.17% (inactive)
same,max response,HEK293,1.46% (inactive) and -13.3% (inactive)
same,max response,HaCat [1],-0.435% (inactive) and 2.7% (inactive)
same,max response,NIH3T3 [2],-5.6% (inactive) and -3.32% (inactive)
same,Potency,MCC-13,inactive
same,Potency,MCC-26,inactive
same,Potency,MKL-1,inactive
same,Potency,MKL-2,inactive
same,Potency,UISO,inactive
same,Potency,WaGa,inactive
same,Potency,C33A,inactive
NCCCCNCCCN,max response,CRL-7250,-45.5% (inactive)
same,outcome,HaCat [1],inactive
same,max response,KB-3-1,1.33% (inactive)
same,outcome,HACAT [4],inactive
same,Potency,MCC-13,inactive
same,Potency,MCC-26,inactive
same,Potency,MKL-2,8.33 µM (active)
same,Potency,UISO,inactive
O=C(O)c1cn(-c2ccc(F)cc2)c2cc(N3CCNCC3)c(F)cc2c1=O,Potency,SC27B,inactive
same,Potency,TAB113,inactive
same,Potency,W2,10.7 µM (active)
same,max response,CRL-7250,3.53% (inactive) and 1.39% (inactive)
same,max response,HEK293,-4.73% (inactive)
same,max response,HaCat [1],-14.9% (inactive)
same,max response,NIH3T3 [2],-0.0226% (inactive) and -6.36% (inactive)
same,Potency,MCC-13,inactive
same,Potency,MCC-26,inactive
same,Potency,MKL-1,inactive
same,Potency,MKL-2,inactive
same,Potency,UISO,inactive
same,Potency,WaGa,inactive
same,Potency,C33A,inactive
CCCCC(CC)COC(=O)C(C#N)=C(c1ccccc1)c1ccccc1 (stereo unspecified),Potency,SC27B,8.91 µM (active)
same,Potency,TAB165,8.91 µM (active)
same,Potency,W2,6.75 µM (active)
same,Potency,HEK293,18800 nM (active)
same,max response,HaCat [1],-0.998% (inactive)
same,outcome,HaCat [1],inactive
same,outcome,KB-3-1,inactive
same,max response,NIH3T3 [2],-1.9% (inactive)
same,outcome,NIH3T3 [2],inactive
same,outcome,HACAT [4],inactive
same,Potency,MCC-13,inactive
same,Potency,MCC-26,inactive
same,Potency,MKL-1,inactive
same,outcome,NIH3T3 [3],inactive
same,Potency,WaGa,inactive
same,Potency,C33A,inactive
O=C(O)c1cc(=O)c2c(OCC(O)COc3cccc4oc(C(=O)O)cc(=O)c34)cccc2o1,Potency,SC27B,inactive
same,Potency,TAB109,inactive
same,Potency,TAB113,inactive
same,Potency,TAB165,inactive
same,Potency,W2,inactive
same,Potency,C33A,inactive
